# According to the supplement of paper PMC8728848:
# The full list was thinned out, with the strongest signals kept by preference.
# B1: Als3-41 (Candida albicans) (protein)
# chain: KTITGVFNSFNSLTWSNAATYNYKGPGTPTWNAVLGWSLDGTSASPGDTFTLNMPCVFKFTTSQTSVDLTAHGVKYATCQFQAGEEFMTFSTLTCTVSNTLTPSIKALGTVTLPLAFNVGGTGSSVDLEDSKCFTAGTNTVTFNDGGKKISINVDFERSNVDPKGYLTDSRVIPSLNKVSTLFVAPQCANGYTSGTMGFANTYGDVQIDCSNIHVGITKGLNDWNYPVSSESFSYTKTCSSNGIFITYKNVPAGYRPFVDAYISATDVNSYTLSYANEYTCAGGYWQRAPFTLRWTGYRNSDAGSNGIVIVATTRTVTDSTTAVTTLPFDPNRDKTKTIEILKPIPTTTITTSYVGVTTSYLTKTAPIGETATVIVD
# Experiments:
# Assay in all cases: glycan array binding signal (z-score within array); higher = stronger binding
# Settings in all cases: glycan notation: IUPAC condensed, linker removed
# [1] = molecular target: Fuc(a1-2)Gal(b1-3)GlcNAc
# Outline: (§1)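 Glycan array binding is given as a within-array Z-score, which can be read as non-binding when negative. The arrays, 3228 of them, came from the Consortium for Functional Glycomics database and were retained only where the protein sequence was available. Z-scores were averaged across arrays of the same protein sequence at different concentrations or buffers and across linkers.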
# [2] = molecular target: Fuc(a1-2)Gal(b1-3)GlcNAc(b1-2)Man(a1-3)[Fuc(a1-2)Gal(b1-3)GlcNAc(b1-2)Man(a1-6)]Man(b1-4)GlcNAc(b1-4)[Fuc(a1-6)]GlcNAc
# Outline: as §1
# [3] = molecular target: Fuc(a1-2)Gal(b1-3)GlcNAc(b1-3)Gal(b1-4)Glc
# Outline: as §1
# [4] = molecular target: Fuc(a1-2)Gal6S(b1-3)GlcNAc
# Outline: as §1
# [5] = molecular target: Fuc(a1-2)[Gal(a1-3)]Gal(b1-4)GlcNAc(b1-2)Man(a1-3)[Fuc(a1-2)[Gal(a1-3)]Gal(b1-4)GlcNAc(b1-2)Man(a1-6)]Man(b1-4)GlcNAc(b1-4)GlcNAc
# Outline: as §1
# [6] = molecular target: Fuc(a1-2)[Gal(a1-3)]Gal(b1-4)GlcNAc(b1-3)[Fuc(a1-2)[Gal(a1-3)]Gal(b1-4)GlcNAc(b1-6)]GalNAc
# Outline: as §1
# [7] = molecular target: Fuc(a1-2)[Gal(a1-3)]Gal(b1-4)GlcNAc(b1-6)GalNAc
# Outline: as §1
# [8] = molecular target: Fuc(a1-2)[GalNAc(a1-3)]Gal(b1-3)GlcNAc(b1-2)Man(a1-3)[Fuc(a1-2)[GalNAc(a1-3)]Gal(b1-3)GlcNAc(b1-2)Man(a1-6)]Man(b1-4)GlcNAc(b1-4)GlcNAc
# Outline: as §1
# [9] = molecular target: Fuc(a1-2)[GalNAc(a1-3)]Gal(b1-4)GlcNAc(b1-2)Man(a1-3)[Fuc(a1-2)[GalNAc(a1-3)]Gal(b1-4)GlcNAc(b1-2)Man(a1-6)]Man(b1-4)GlcNAc(b1-4)[Fuc(a1-6)]GlcNAc
# Outline: as §1
# [10] = molecular target: Fuc(a1-2)[GalNAc(a1-3)]Gal(b1-4)GlcNAc(b1-3)Gal(b1-4)GlcNAc(b1-3)Gal(b1-4)GlcNAc
# Outline: as §1
# [11] = molecular target: Fuc(a1-3)[Gal(b1-4)]GlcNAc(b1-3)Gal(b1-3)[Fuc(a1-4)]GlcNAc
# Outline: as §1
# [12] = molecular target: Fuc(a1-3)[Gal3S(b1-4)]GlcNAc6S
# Outline: as §1
# [13] = molecular target: Fuc(a1-4)GlcNAc
# Outline: as §1
# [14] = molecular target: Gal(a1-2)Gal
# Outline: as §1
# [15] = molecular target: Gal(b1-2)Gal
# Outline: as §1
# [16] = molecular target: Gal(b1-3)GlcNAc(b1-3)Gal(b1-4)GlcNAc(b1-2)[Gal(b1-3)GlcNAc(b1-3)Gal(b1-4)GlcNAc(b1-6)]Man(a1-6)[Gal(b1-3)GlcNAc(b1-3)Gal(b1-4)GlcNAc(b1-2)Man(a1-3)]Man(b1-4)GlcNAc(b1-4)[Fuc(a1-6)]GlcNAc
# Outline: as §1
# [17] = molecular target: Gal(b1-3)[Fuc(a1-4)]GlcNAc
# Outline: as §1
# [18] = molecular target: Gal(b1-3)[Neu5Ac(b2-6)]GalNAc
# Outline: as §1
# [19] = molecular target: Gal(b1-4)GlcNAc(b1-2)Man(a1-6)[GlcNAc(b1-2)Man(a1-3)]Man(b1-4)GlcNAc(b1-4)GlcNAc
# Outline: as §1
# [20] = molecular target: Gal(b1-4)GlcNAc(b1-3)Gal(b1-4)GlcNAc(b1-2)Man(a1-3)[Gal(b1-4)GlcNAc(b1-3)Gal(b1-4)GlcNAc(b1-2)Man(a1-6)]Man(b1-4)GlcNAc(b1-4)GlcNAc
# Outline: as §1
# [21] = molecular target: Gal(b1-4)GlcNAc(b1-3)Gal(b1-4)GlcNAc(b1-3)Gal(b1-4)GlcNAc(b1-2)Man(a1-3)[Gal(b1-4)GlcNAc(b1-3)Gal(b1-4)GlcNAc(b1-3)Gal(b1-4)GlcNAc(b1-2)Man(a1-6)]Man(b1-4)GlcNAc(b1-4)GlcNAc
# Outline: as §1
# [22] = molecular target: Gal(b1-4)GlcNAc(b1-3)Gal(b1-4)GlcNAc(b1-3)Gal(b1-4)GlcNAc(b1-3)Gal(b1-4)GlcNAc(b1-3)Gal(b1-4)GlcNAc(b1-2)Man(a1-3)[Gal(b1-4)GlcNAc(b1-3)Gal(b1-4)GlcNAc(b1-3)Gal(b1-4)GlcNAc(b1-3)Gal(b1-4)GlcNAc(b1-3)Gal(b1-4)GlcNAc(b1-2)Man(a1-6)]Man(b1-4)GlcNAc(b1-4)GlcNAc
# Outline: as §1
# [23] = molecular target: Gal(b1-4)GlcNAc(b1-3)Gal(b1-4)GlcNAc(b1-3)Gal(b1-4)GlcNAc(b1-3)Gal(b1-4)GlcNAc(b1-3)Gal(b1-4)GlcNAc(b1-2)[Gal(b1-4)GlcNAc(b1-3)Gal(b1-4)GlcNAc(b1-3)Gal(b1-4)GlcNAc(b1-3)Gal(b1-4)GlcNAc(b1-3)Gal(b1-4)GlcNAc(b1-6)]Man(a1-6)[Gal(b1-4)GlcNAc(b1-3)Gal(b1-4)GlcNAc(b1-3)Gal(b1-4)GlcNAc(b1-3)Gal(b1-4)GlcNAc(b1-3)Gal(b1-4)GlcNAc(b1-2)Man(a1-3)]Man(b1-4)GlcNAc(b1-4)[Fuc(a1-6)]GlcNAc
# Outline: as §1
# [24] = molecular target: Gal(b1-4)GlcNAc(b1-3)[Fuc(a1-3)GlcNAc(b1-6)]Gal(b1-4)Glc
# Outline: as §1
# [25] = molecular target: Gal3S(b1-4)Glc6S
# Outline: as §1
# [26] = molecular target: GalNAc(b1-4)GlcNAc
# Outline: as §1
# [27] = molecular target: GalNAc(b1-4)GlcNAc6S
# Outline: as §1
# [28] = molecular target: GlcNAc(b1-2)[GlcNAc(b1-4)]Man(a1-3)[GlcNAc(b1-4)][GlcNAc(b1-2)[GlcNAc(b1-6)]Man(a1-6)]Man(b1-4)GlcNAc(b1-4)[Fuc(a1-6)]GlcNAc
# Outline: as §1
# [29] = molecular target: GlcNAc(b1-3)Gal(b1-4)GlcNAc(b1-2)[GlcNAc(b1-3)Gal(b1-4)GlcNAc(b1-6)]Man(a1-6)[GlcNAc(b1-3)Gal(b1-4)GlcNAc(b1-2)Man(a1-3)]Man(b1-4)GlcNAc(b1-4)GlcNAc
# Outline: as §1
# [30] = molecular target: GlcNAc(b1-3)Gal(b1-4)GlcNAc(b1-3)Gal(b1-4)GlcNAc(b1-2)Man(a1-3)[GlcNAc(b1-3)Gal(b1-4)GlcNAc(b1-3)Gal(b1-4)GlcNAc(b1-2)Man(a1-6)]Man(b1-4)GlcNAc(b1-4)GlcNAc
# Outline: as §1
binder,measurement,setting,value
B1,glycan array binding signal (z-score),[1],-0.256
same,glycan array binding signal (z-score),[2],-0.306
same,glycan array binding signal (z-score),[3],-0.317
same,glycan array binding signal (z-score),[4],-0.047
same,glycan array binding signal (z-score),[5],-0.283
same,glycan array binding signal (z-score),[6],1.91
same,glycan array binding signal (z-score),[7],-0.229
same,glycan array binding signal (z-score),[8],-0.203
same,glycan array binding signal (z-score),[9],-0.001
same,glycan array binding signal (z-score),[10],1.63
same,glycan array binding signal (z-score),[11],-0.315
same,glycan array binding signal (z-score),[12],1.6
same,glycan array binding signal (z-score),[13],7.63
same,glycan array binding signal (z-score),[14],-0.006
same,glycan array binding signal (z-score),[15],-0.182
same,glycan array binding signal (z-score),[16],0.669
same,glycan array binding signal (z-score),[17],-0.315
same,glycan array binding signal (z-score),[18],-0.359
same,glycan array binding signal (z-score),[19],-0.102
same,glycan array binding signal (z-score),[20],6.2
same,glycan array binding signal (z-score),[21],2.56
same,glycan array binding signal (z-score),[22],1.05
same,glycan array binding signal (z-score),[23],-0.117
same,glycan array binding signal (z-score),[24],-0.31
same,glycan array binding signal (z-score),[25],-0.151
same,glycan array binding signal (z-score),[26],0.551
same,glycan array binding signal (z-score),[27],1.79
same,glycan array binding signal (z-score),[28],-0.311
same,glycan array binding signal (z-score),[29],1.97
same,glycan array binding signal (z-score),[30],2.21
